FMDV inh = antivirals against foot and mouth disease virus; AID 1159524; 1.2% of 410,000 active; FMDV antiviral cell-based qHTS; Potency, µM (series often up to 57.9 µM), for the others: top-dose activity change, negative = inhibition, most hits filed as inhibitors; calls by dose curve; tested in HEK293T cells; further: read-out not given here; potency means the concentration at half of the fitted maximal effect; nearly all actives have a fitted effect of over 45% in size
Lassa entry inh = inhibitors of Lassa virus binding or cell entry | Lassa virus pseudotype entry inhibition, cell reporter | Potency, µM (top dose mostly 37.9 µM), for the others: at the highest dose activity change, negative = inhibition, actives largely listed as inhibitors | 1.2% of 300,000 active | AID 540256; calls by dose curve; tested in HEK293 cells; further: potency means the concentration at half of the fitted maximal effect; nearly all actives have a fitted effect of over 50% in size
HCMV antiviral = inhibitors of human cytomegalovirus; HFF cells, HCMV-luciferase reporter, 72 h; active compounds read low; 4.5% of 410,000 active; activity change, negative = inhibition, % at 57.5 µM; AID 1259415; in the data active means activity change below about -60%; inconclusive means no clear call, values can overlap the other calls; inactive means above about -39%
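Screen run at 2 compound doses on HFFs infected with reporter HCMV, MOI 1 PFU/cell. Luciferase activity from cell lysates at 72 h post infection gave inhibition relative to buffer-only and Salinomycin wells.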
VACV mCherry inh = vaccinia inhibition (mCherry reporter); Vaccinia virus mCherry reporter infection, fluorescence; Potency, µM (doses to about 36.5 µM), for inactives: at the top dose activity change, negative = inhibition, most hits filed as inhibitors; 0.63% of 310,000 active; AID 720579; calls by dose curve; tested in A549 cells; further: potency means the concentration at half of the fitted maximal effect; nearly all actives have a fitted effect of over 35% in size
MARV entry inh = inhibitors of Marburg virus binding or cell entry | AID 540276 | 1.8% of 300,000 active | Marburg virus pseudotyped entry inhibition, cell reporter | Potency, µM (top dose mostly 37.8 µM), for inactives: at the highest dose activity change, negative = inhibition, hits mostly inhibitors; calls by dose curve; tested in HEK293 cells; further: potency means the concentration at half of the fitted maximal effect
VACV Venus inh = inhibitors of vaccinia virus (Venus reporter) | Vaccinia virus Venus reporter expression, fluorescence | Potency, µM (top dose mostly 36.5 µM), for inactives: at the top dose activity change, negative = inhibition, usual class: inhibitors | 0.46% of 330,000 active; calls by dose curve; tested in A549 cells; further: potency means the concentration at half of the fitted maximal effect; nearly all actives have a fitted effect of over 30% in size
The depositor's hits bear a star; i = inactive; ? = inconclusive; nt = no result given; + = active, no number; ! = a repeat was not active; [ ] = another dose, or the depositor's remark. The list is not random: actives were taken first. Their share in the collection is about 6.5%. On the % scale 0 is the no-effect control and ±100 the full control effect.

SMILES	FMDV inh	Lassa entry inh	HCMV antiviral	VACV mCherry inh	MARV entry inh	VACV Venus inh
COc1cc(OC)c(NC(=O)C(CC(C)C)N2Cc3ccccc3C2=O)cc1Cl (stereo unspecified)	8%	-14%[46.1 µM]	-65*	i	nt	-8%
O=C(CN1C(=O)C(c2ccc(F)cc2)=NC12CCCCCC2)Nc1ccccc1Cl	-29%	-29%[46.1 µM]	-14	-4%[7.34 µM]	?	-3%[7.34 µM]
Cc1nc(-n2nc(C)c(CCC(C)C)c2C)sc1C(=O)Nc1ccc(Br)cc1	25%	11%[46.1 µM]	19	12%	25%[46.1 µM]	-4%
Cc1ccc(-n2ncc(C(=O)Nc3ccc4c(c3)OCCO4)c2C2CCN(C(=O)OC(C)(C)C)CC2)cc1C	0%	?	+	-6%	nt	-14%
O=c1[nH]c2ccccc2n1C1CCN(C(c2cccc3ccccc23)c2nnnn2-c2ccc3c(c2)OCCO3)CC1 (stereo unspecified)	?	nt	-76*	0%	nt	-12%
c1ccc(-c2cccc(-c3ccccc3)n2)cc1	54%	nt	-65*	nt	nt	nt
COc1cccc(CNC(=O)c2cnc(N3CCCC3)nc2C)c1	-4%	-2%[46.1 µM]	-6	-6%	nt	-7%
CN(c1ccccc1)S(=O)(=O)c1cccc(NC(=O)c2cc(=O)c3ccccc3o2)c1	32µM*	?	-66*	-12%	13µM*	-4%
CCOC(=O)C1CCCN(C(=O)c2ccccc2)CC1 (stereo unspecified)	-11%	nt	-22	8%	nt	-5%
Cc1ccc(C)c(N2CCN(S(=O)(=O)c3ccc4oc(=O)c5ncn(C)c5c4c3)CC2)c1	-5%	12%[46.1 µM]	-2	-1%	0%[46.1 µM]	1%
CCN(c1ccccc1)S(=O)(=O)c1cccc(C(=O)OCC(=O)c2c(N)n(C)c(=O)n(C)c2=O)c1	-28%	nt	0	nt	nt	nt
CCCCc1ccc(S(=O)(=O)N[C@H]2CC[C@@]34CCCN3C(=O)CCC[C@H]4[C@H]2Cc2ccccc2)cc1	nt	nt	-31	nt	nt	nt
CCN=c1scc(-c2ccc3c(c2)NC(=O)CO3)n1N=C1CCCC1	?	?	-77*	?	4µM*	?
Cc1cc2nc(-c3ccc(SCc4ccc(C(=O)O)cc4)nc3)[nH]c2cc1C	50%	?	67	-15%	5.6µM*	-8%
CC(=O)C1=C(c2cccc([N+](=O)[O-])c2)N(C(C)=O)n2c(nnc2-c2ccc(C)cc2)S1	-15%	20%[46.1 µM]	-38	-14%	nt	-4%
CCOC(=O)C1=C(NC(=S)NC(=O)c2ccccc2)c2ccccc2CC1C(C)C (stereo unspecified)	0%	0.89µM*	-77*	?	0.79µM*	-9%
COCC(=O)Nc1cc(C(=O)N2CCCCC2c2nccs2)c2c(c1)nc(-c1ccncc1)n2C (stereo unspecified)	-9%	nt	nt	-11%	nt	-3%
COC(=O)Cc1ccc(NC(=O)c2ccc(NC(=O)c3ccco3)cc2)cc1	-14%	-2%	-83*	-21%	?	-4%
COc1cc(/C=C/c2nc(C#N)c(N3CCN(C)CC3)o2)cc(OC)c1OC	-1%	0%[46.1 µM]	69	?	?	-22%
COc1ccc(-n2c(CNC(=O)c3ccccc3C(F)(F)F)nnc2SC)cc1	-9%	nt	nt	-3%	nt	3%
O=C(NCCc1ccc(Cl)cc1)c1ccc(CS(=O)(=O)Cc2ccccc2F)o1	40µM*	?	-37	-21%	nt	-10%
Cc1ccc(Cn2ncc3c(N4CCOCC4)ncnc32)cc1	?	4%	-9	nt	-19%	nt
Cc1ccc(Cl)cc1NS(=O)(=O)c1cc2c3c(c1)CC(=O)N3CCC2	27%	-5%[46.1 µM]	-32	-17%	nt	-10%
CC1O[C@@H](OC2CC[C@@]3(C=O)C4CC[C@]5(C)C(C6=CC(=O)OC6)CC[C@@]5(O)C4CC[C@]3(O)C2)C(O)C(O)C1O (stereo partly specified)	0%	nt	nt	25µM*	nt	0.045µM*
Cc1ccc2nc(-c3ccco3)c(Cc3ccccc3C(F)(F)F)n2c1	nt	nt	-2	nt	nt	nt
Cc1ccc(Nc2nnc(-c3ccc(C)c(S(=O)(=O)N4CCOCC4)c3)c3ccccc23)c(C)c1	-19%	?	-66*	-15%	nt	-32%
CCOC1=C2CN(S(=O)(=O)c3ccc(C)cc3)C(c3ccc(CC)cc3)CC2N(S(=O)(=O)c2ccc(C)cc2)C(c2ccc(CC)cc2)C1 (stereo unspecified)	?	nt	-28	-13%	nt	-3%
Cc1ccc(C)c(S(=O)(=O)N2CCN(Cc3ccc(O)c4ncccc34)CC2)c1	-5%	9.2µM*	-100*	?	7.3µM*	?
COc1ccc(OC)c(-c2csc(NC(=O)Cc3ccccc3OC)n2)c1	47%	7.9µM*	30	-23%	?	?
